Assay outcomes (PubChem BioAssay)
Gli-Sufu block: antagonists of Gli-Sufu signaling. Sufu-KO-LIGHT fibroblasts, Gli luciferase reporter luminescence. inhibition, % at 5 µM. 340,000 compounds, 0.74% hits;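 active means inhibition above about 55%, limit read from the data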;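 further: 0% = DMSO-treated cells and 100% = wells with medium but no cells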
697 NFkB inh: lowers PMA/ionomycin-induced NF-kB signal in 697 B cells; 697 B-cell NF-kB luciferase reporter, 16 h; inhibition, % at 4 µM; 330,000 compounds, 0.33% hits; AID 435022; in the data active means inhibition above about 35%
Mdm2-MdmX inh: disrupts the human Mdm2-MdmX interaction | O15151+Q00987 | SaOS-2 split-luciferase Mdm2/MdmX complementation, luminescence | inhibition, % at 8 µM | 330,000 compounds, 3% hits;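 active means inhibition of at least 50% at 8 µM in the primary screen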
Target sequence (O15151 whole entry, looked up): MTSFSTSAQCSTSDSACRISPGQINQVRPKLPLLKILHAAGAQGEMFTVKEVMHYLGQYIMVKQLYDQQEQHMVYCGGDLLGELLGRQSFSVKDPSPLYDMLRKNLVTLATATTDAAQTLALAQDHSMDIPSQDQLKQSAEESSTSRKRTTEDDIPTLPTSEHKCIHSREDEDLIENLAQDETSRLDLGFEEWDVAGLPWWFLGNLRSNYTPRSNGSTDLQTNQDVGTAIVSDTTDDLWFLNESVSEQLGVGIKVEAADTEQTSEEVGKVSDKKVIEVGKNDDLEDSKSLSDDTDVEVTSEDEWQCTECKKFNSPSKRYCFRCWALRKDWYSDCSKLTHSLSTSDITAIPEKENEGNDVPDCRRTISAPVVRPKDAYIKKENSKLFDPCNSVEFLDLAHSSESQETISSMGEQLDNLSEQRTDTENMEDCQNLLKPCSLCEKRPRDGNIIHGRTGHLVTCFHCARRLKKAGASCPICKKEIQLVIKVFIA
Target sequence (Q00987 whole entry, looked up): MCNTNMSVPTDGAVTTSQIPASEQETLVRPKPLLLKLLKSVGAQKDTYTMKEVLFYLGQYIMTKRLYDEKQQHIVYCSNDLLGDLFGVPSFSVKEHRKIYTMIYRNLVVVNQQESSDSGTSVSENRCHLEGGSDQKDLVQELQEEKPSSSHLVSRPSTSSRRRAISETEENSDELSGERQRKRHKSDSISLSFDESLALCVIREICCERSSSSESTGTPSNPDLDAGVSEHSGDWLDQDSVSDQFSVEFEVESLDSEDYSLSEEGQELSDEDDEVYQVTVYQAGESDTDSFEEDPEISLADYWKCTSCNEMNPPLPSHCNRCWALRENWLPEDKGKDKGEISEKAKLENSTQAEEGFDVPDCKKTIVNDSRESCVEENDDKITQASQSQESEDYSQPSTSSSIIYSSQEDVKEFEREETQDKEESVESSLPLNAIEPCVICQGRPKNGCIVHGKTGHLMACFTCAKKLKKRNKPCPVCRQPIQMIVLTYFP
aSyn 5UTR inh: MLPCN primary screen, SNCA 5' untranslated region. alpha-synuclein 5'UTR reporter, inhibitor activity. 300,000 compounds, 0.82% hits. inhibition, % (tested at 7.5 µM); in the data active means inhibition above about 60%;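 further: H4 neuroglioblastoma cells stably carrying SNCA 5'UTR luciferase fusion; 0% = DMSO wells and 100% = positive control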
KLF5 inhibitor: kruppel-like factor 5 inhibition | DLD-1 KLF5 promoter-luciferase reporter, luminescence | inhibition, % at 5 µM | 290,000 compounds, 0.23% hits;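 active means inhibition above a per-plate limit of that plate's mean compound inhibition plus 3 SD, cut at about 60% in these data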;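 further: 0% = DMSO wells and 100% = LY294002 at 200 µM; higher means less KLF5 promoter-driven luciferase light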
Jurkat NFkB inh: inhibitors of the PMA/ionomycin-induced NF-kB reporter in Jurkat cells; inhibition, % at 4 µM; 330,000 compounds, 0.53% hits; PMA/ionomycin-induced NF-kB luciferase reporter, luminescence; AID 435003; in the data active means inhibition above about 50%
KLF5 confirm: KLF5 inhibition, confirmation assay. shares compounds with KLF5 inhibitor. DLD-1 KLF5 promoter firefly luciferase reporter, luminescence. inhibition, % at 4 µM. 610 compounds, 79% hits. AID 1834;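 active means inhibition above a set limit taken from the earlier primary screen, cut at about 63% in these data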;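 further: 0% = DMSO wells and 100% = LY294002 at 200 µM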
IEC-6 tox trip: kills rat IEC-6 cells in KLF5 counter-screen. IEC-6 rat intestinal cells, viability luminescence. 610 compounds, 56% hits. shares compounds with KLF5 inhibitor. AID 1905. inhibition, % at 4 µM; in the data active means inhibition above about 23%;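 further: cells exposed to compounds for 48 hours before viability read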
Jurkat NFkB conf: lowers PMA/ionomycin-induced NF-kB signal in Jurkat cells | shares compounds with Jurkat NFkB inh | Jurkat NF-kB luciferase, 16 h | inhibition, % at 4 µM | 2,700 compounds, 27% hits;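 active means inhibition reaching about 45% at 4 µM in either replicate, limit read from the data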;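 further: plate controls were PMA/ionomycin stimulated DMSO wells for no effect and unstimulated DMSO wells for full effect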
Mdm2-MdmX conf: human Mdm2/MdmX binding inhibition, confirmed | 10,000 compounds, 55% hits | luminescent assay | AID 489028 | shares compounds with Mdm2-MdmX inh | inhibition, % at 8 µM; in the data active means inhibition above about 40%
Full FLuc ctr: counter-screen for Mdm2/MdmX inhibitors: full-length luciferase; 6,200 compounds, 77% hits; inhibition, % at 8 µM; shares compounds with Mdm2-MdmX inh; AID 504607; SaOS-2 full-length luciferase counterscreen, luminescence;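 active means mean inhibition at 8 µM reaching about 37%, which flags the compound as non-specific, limit read from the data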;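 further: p53-null SaOS-2 cells with luciferase driven by a doxycycline-inducible promoter; compound on cells about two nights before reading with doxycycline added after day one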
Gli-Sufu confirm: Gli-SUFU antagonism confirmation, single concentration. shares compounds with Gli-Sufu block. Sufu-KO-LIGHT cells, Gli luciferase reporter, luminescence. inhibition, % at 5 µM. 2,500 compounds, 40% hits;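 active means mean inhibition at 5 µM reaching about 45%, limit read from the data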;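 further: plate controls were DMSO-treated cells for no effect and wells lacking cells for full effect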
SufuKO cytotox: counter-screen for Gli-SUFU antagonists: cytotoxicity. AID 651994. shares compounds with Gli-Sufu block. Sufu-KO-LIGHT cells cytotoxicity, ATP luminescence. 2,500 compounds, 32% hits. cytotoxicity, % at 5 µM;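 active means mean cytotoxicity at 5 µM above about 25%, limit read from the data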;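 further: cells exposed to compound overnight for roughly 16 to 18 hours; plate controls were DMSO wells with cells for no effect and medium without cells for full effect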
Wnt3a counter: inhibits Wnt3a reporter, counter-screen for Gli-SUFU antagonists. shares compounds with Gli-Sufu block. Wnt-LIGHT cells, Wnt3a-driven luciferase reporter, luminescence. inhibition, % at 6.25 µM. 2,500 compounds, 20% hits. AID 651995;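 active means mean inhibition above about 25%, limit read from the data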
The depositor's hits bear a star; x = no result shown. This is a sample that favours compounds with a hit; in the whole collection about 4.1% have one here.

SMILES | Gli-Sufu block | 697 NFkB inh | Mdm2-MdmX inh | aSyn 5UTR inh | KLF5 inhibitor | Jurkat NFkB inh | KLF5 confirm | IEC-6 tox trip | Jurkat NFkB conf | Mdm2-MdmX conf | Full FLuc ctr | Gli-Sufu confirm | SufuKO cytotox | Wnt3a counter
CCN(CC)S(=O)(=O)c1ccc(N/N=C/c2ccc(O)cc2O)nc1 | 58* | -66 | 65* | 90* | 72* | 51* | 81* | 9 | 14 | 78* | 50* | 70* | 26* | 79*
CCc1nnc(NS(=O)(=O)c2ccc(NC(=O)c3ccc(C#N)cc3)cc2)s1 | 4 | -4 | 1 | 14 | -27 | -9 | x | x | x | x | x | x | x | x
CCOc1ccc(CCNC(=O)Cn2nc(C)c3c(C)n(-c4ccccc4)nc3c2=O)cc1OCC | 4 | 3 | 18 | 4 | -14 | 8 | x | x | x | x | x | x | x | x
O=C(COC(=O)c1cnccn1)c1cccc([N+](=O)[O-])c1 | 50 | 8 | 7 | -12 | -27 | 15 | x | x | x | x | x | 19 | 16 | 0
CCOC(=O)C(C)Oc1cccc2c(=O)n(CC(=O)NCc3ccccc3)ccc12 (stereo not given) | 58* | -17 | 66* | 73* | 63* | 72* | 84* | 58* | 57* | 50* | 67* | 48* | 55* | 6
O=C(NCc1ccon1)C1CCC(=O)N(CCc2ccc(Cl)cc2)C1 (stereo not given) | -18 | 10 | -9 | -1 | -20 | 5 | x | x | x | x | x | x | x | x
C/C=C/COC(=O)c1[nH]c2c(c1C)C(=O)CC(c1ccco1)C2 (stereo not given) | 56* | -25 | 65* | 67* | 83* | 59* | 89* | 57* | 43* | 56* | 73* | 67* | 60* | -7
COc1ccc(Cc2nnc(N/N=C/c3ccc(O)cc3)[nH]c2=O)cc1OC | 82* | -53 | 66* | 82* | 65* | 15 | 106* | 12 | x | 70* | 25 | 85* | 29* | 73*
CC(C)(C)c1ccc(C(=O)NCCOc2ccccc2F)cc1 | 55* | -151 | 62* | 77* | 65* | -65 | 33 | 2 | x | 73* | 148* | 74* | 18 | 89*
Cc1cc(C)n(Cc2cc(C(=O)O)c3ccccc3n2)n1 | 19 | -13 | 8 | 3 | -15 | 4 | x | x | x | x | x | x | x | x
N#Cc1cc(Br)ccc1N=C1CCCN1c1ccccc1 | 18 | 2 | 4 | -6 | 5 | -1 | x | x | x | x | x | x | x | x
COc1cc(C(=O)O[C@H]2CC(C)=CC[C@@]3(C)CC[C@@](O)(C(C)C)[C@H]23)ccc1O | -1 | 5 | 19 | 16 | 7 | -16 | x | x | x | x | x | x | x | x
COC(=O)Nc1nc(-c2ccccc2)c(C(=O)c2ccc(Cl)cc2)s1 | -5 | 5 | 61* | 94* | 62* | 30 | 85* | 67* | x | 55* | 88* | x | x | x
c1cnc2ccc(C(c3nnnn3C3CCCCC3)N3CCCCC3)cc2c1 (stereo not given) | 5 | -19 | -9 | -13 | -38 | -22 | x | x | x | x | x | x | x | x
COc1ccc(-n2ncc3c(N(C)C4CCCCC4)ncnc32)cc1 | 60* | -162 | 88* | 94* | 74* | -5 | 64* | 1 | x | 92* | 102* | 80* | 77* | 99*
O=C(C[C@@H]1C/C=C\C[C@H](NC(=O)OCC2c3ccccc3-c3ccccc32)C(=O)OC[C@H]2CCCN2C1=O)NCCO | 42 | 0 | 10 | x | x | -3 | x | x | x | x | x | x | x | x
CC(C)(C)c1ccc(C(=O)O/N=C(\N)c2ccccn2)cc1 | 86* | -63 | 98* | 94* | 89* | 59* | 96* | -12 | 86* | 97* | 28 | 91* | 19 | 102*
O=Cc1cn(-c2ccccc2)nc1-c1cccnc1 | 54 | 4 | -13 | 26 | -18 | 1 | x | x | x | x | x | 21 | 12 | 5
CCC1=Nc2cc(C(=O)NCc3ccco3)ccc2Sc2ccc(C)cc21 | 57* | x | x | 104* | 75* | x | 88* | 67* | x | x | x | 62* | 59* | 7
C/C(=N\Nc1cc(-c2ccccc2)nc(-c2ccc(Br)cc2)n1)c1cccc(N)c1 | 12 | -25 | 29 | 2 | 12 | -14 | x | x | x | x | x | x | x | x
COC(=O)c1[nH]c2c(c1C)C(=O)CC(c1ccccc1)C2 (stereo not given) | 57* | -50 | 70* | 28 | 72* | 45 | 88* | 72* | x | 55* | 89* | 52* | 53* | -24
O=C(NCc1ccc(F)cc1F)Nc1cnccc1C(F)(F)F | -4 | 3 | 0 | 1 | -45 | 7 | x | x | x | x | x | x | x | x
COc1ccc(NC(=O)Cc2ccsc2)cc1S(=O)(=O)N1CCOCC1 | 1 | 6 | -2 | x | x | 4 | x | x | x | x | x | x | x | x
CCCCC(=O)NC(c1ccc(N(C)C)cc1)c1ccc2cccnc2c1O (stereo not given) | 88* | -23 | 75* | 62* | 85* | 54* | 88* | 64* | 77* | 86* | 24 | 86* | 37* | 93*
CCc1cccc(NS(=O)(=O)c2c(C)[nH]c(=O)[nH]c2=O)c1 | 4 | -7 | 5 | 16 | -6 | 1 | x | x | x | x | x | x | x | x
SMILES | Gli-Sufu block | 697 NFkB inh | Mdm2-MdmX inh | aSyn 5UTR inh | KLF5 inhibitor | Jurkat NFkB inh | KLF5 confirm | IEC-6 tox trip | Jurkat NFkB conf | Mdm2-MdmX conf | Full FLuc ctr | Gli-Sufu confirm | SufuKO cytotox | Wnt3a counter
COc1ccccc1C(=O)Nc1c[nH]c(=O)[nH]c1=O | -16 | -2 | -5 | 8 | -9 | -2 | x | x | x | x | x | x | x | x
CCCCn1c(N)c(N(CCOC)C(=O)COc2ccc(Cl)cc2)c(=O)[nH]c1=O | -3 | 27 | 15 | 4 | 2 | 11 | x | x | x | x | x | x | x | x
CCOc1ccc(-c2cc3cc(OC)c(OC)cc3c(C)n2)cc1 | 23 | 1 | 2 | -30 | -17 | 8 | x | x | x | x | x | x | x | x
CC(C)c1csc(CN2CCC(N3CCC(C(=O)N4CCOCC4)CC3)CC2)n1 | -1 | 24 | 23 | -11 | -18 | 13 | x | x | x | x | x | x | x | x
COc1ccc(Cl)cc1C(=O)Nc1ccc(NC(C)=O)cc1 | 7 | 3 | 1 | -8 | -3 | -5 | x | x | x | x | x | x | x | x
CCCCC(=O)NC(c1ccc(N(CC)CC)cc1)c1ccc2cccnc2c1O (stereo not given) | 93* | -35 | 83* | 68* | 68* | 64* | 85* | 44* | 76* | 86* | 20 | 88* | 44* | 92*
